PostGolgi yeast: growth inhibition of a yeast mutant, post-Golgi transport screen | post-Golgi transport phenotypic cell assay | inhibition, % at 10 µM | hit rate 0.9% among 98,000;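 also: yeast cells grown in 1536-well plates; yeast grown about 18 h at 30C before absorbance read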
EphB4 ephrin blk: blocks human EphB4 binding to ephrin-B2. hit rate 0.15% among 97,000. inhibition, % at 7 µM. EphB4 LBD / TNYL-RAW-Alexa532 peptide, fluorescence polarization. AID 720;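 active = inhibition above the screen-wide mean inhibition plus 3 SD, cut at about 15% in these data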;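 also: 0% = DMSO wells and 100% = excess unlabeled TNYL-RAW peptide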
Target sequence (P54760 whole entry, looked up, the tested form may be a part): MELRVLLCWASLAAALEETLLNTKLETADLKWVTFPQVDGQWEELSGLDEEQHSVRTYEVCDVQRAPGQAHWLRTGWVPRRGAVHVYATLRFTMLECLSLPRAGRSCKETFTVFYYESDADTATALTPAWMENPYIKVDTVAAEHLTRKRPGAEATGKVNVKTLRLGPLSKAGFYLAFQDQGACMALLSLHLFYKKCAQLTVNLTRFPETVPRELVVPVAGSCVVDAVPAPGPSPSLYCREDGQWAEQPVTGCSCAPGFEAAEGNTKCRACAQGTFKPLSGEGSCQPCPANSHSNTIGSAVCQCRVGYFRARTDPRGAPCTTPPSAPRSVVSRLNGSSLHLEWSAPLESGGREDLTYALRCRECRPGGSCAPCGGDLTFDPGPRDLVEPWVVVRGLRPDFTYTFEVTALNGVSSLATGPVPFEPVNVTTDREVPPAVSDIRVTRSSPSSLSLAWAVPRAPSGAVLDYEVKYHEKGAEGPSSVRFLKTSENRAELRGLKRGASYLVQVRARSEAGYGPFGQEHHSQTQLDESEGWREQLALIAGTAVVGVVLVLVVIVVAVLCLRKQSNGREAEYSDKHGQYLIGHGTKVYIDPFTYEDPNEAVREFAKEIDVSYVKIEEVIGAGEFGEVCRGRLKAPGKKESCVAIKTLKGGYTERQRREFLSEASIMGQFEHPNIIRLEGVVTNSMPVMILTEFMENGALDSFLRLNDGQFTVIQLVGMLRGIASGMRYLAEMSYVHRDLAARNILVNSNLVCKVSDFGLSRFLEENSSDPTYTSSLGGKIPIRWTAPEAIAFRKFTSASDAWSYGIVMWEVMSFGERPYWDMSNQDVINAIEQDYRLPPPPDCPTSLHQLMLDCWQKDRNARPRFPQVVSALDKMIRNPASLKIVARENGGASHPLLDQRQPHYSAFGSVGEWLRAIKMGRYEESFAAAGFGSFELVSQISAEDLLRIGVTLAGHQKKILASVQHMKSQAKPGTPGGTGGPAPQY
Calb biofilm kill: kills Candida albicans biofilms; C. albicans biofilm + clotrimazole, Alamar Blue; hit rate 0.14% among 85,000; inhibition, % at 6 µM;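 active = inhibition above 20%; inactive = inhibition below 20%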;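 also: preformed 24 hr biofilms exposed to compound for 48 hr; 0% = biofilm without compound and 100% = blank killed by clotrimazole plus chlorhexidine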
PostGolgi ctrl: inhibits growth of the yeast control strain. efflux-deficient yeast background strain, growth absorbance A615, 16 h. inhibition, % at 10 µM. hit rate 5% among 98,000
Active calls of the source: *; nt = no result shown; [ ] = remark or other dose. Most compounds without a hit are left out; they make up all but 5.2% or so of the library. Rule as the data show it, unless noted: active = inhibition above about 30%; inactive = the rest.

SMILES	PostGolgi yeast	EphB4 ephrin blk	Calb biofilm kill	PostGolgi ctrl
CN1CC(c2ccc(C#N)cc2)C2(COc3ccccc3C2=O)C12C(=O)Nc1ccccc12 (stereo not drawn)	9.4	0.7	nt	31.0*
COc1cccc(CN(C)CC(=O)NC(=O)NCc2ccco2)c1	-1.2	2.0	6.2	7.7
Cc1ccccc1Cc1c(C)nc2c(C(=O)NCc3ccc4c(c3)OCO4)cnn2c1C	-2.2	3.8	3.0	20.0
CCOC(=O)C1CCN(Cc2cnc(Oc3ccc(C(C)(C)C)cc3)s2)CC1	4.8	-0.1	nt	16.7
COc1cc(C(=O)Nc2cccc3cccnc23)cc(OC)c1OC	31.8*	6.8	-3.0	4.7
CCCC1C2C(=O)N(c3ccccc3OCC)C(=O)C2ON1c1ccccc1 (stereo not drawn)	9.6	-5.3	7.7	-1.1
CC(C)N1CC(C(=O)Nc2nc3ccccc3s2)CC1=O (stereo not drawn)	1.6	-3.4	7.8	3.6
OCCn1c(SCCOc2ccccc2F)nc2ccccc21	5.2	3.5	5.0	41.2*
O=C(CSc1nnc(-c2ccccn2)n1Cc1ccco1)c1ccccc1	1.8	0.9	7.6	31.0*
COc1cccc(NC(=O)CSc2nnc(-c3cc(-c4ccccn4)nc4ccccc34)o2)c1	-7.5	9.8	8.1	50.4*
CCCn1nnnc1SCC(=O)NCc1ccc2c(c1)OCO2	19.7	2.4	-3.2	-4.4
Cc1cc(C)n(C(=O)c2ccc(C)c(S(=O)(=O)N3CCCC3)c2)n1	-5.6	-0.8	-1.9	31.9*
CCCC/C(O)=C1\C(=O)CC(C)(C)CC1=Nc1ccccc1OC	8.6	-1.1	7.7	30.8*
Cc1ccn2c(NCc3ccc4c(c3)OCO4)c(-c3ccc(O)cc3)nc2c1	0.3	-7.0	nt	36.2*
COc1ccc(NC(=O)c2onc(C)c2Cl)cc1OC	2.2	1.1	12.2	33.8*
CCSc1nc2c(sc3nc(C)cc(C)c32)c(=O)[nH]1	-6.8	-7.2	nt	42.0*
Cc1nc2c(C(=O)NCc3ccc4c(c3)OCO4)cnn2c(C)c1Cc1ccc(F)cc1Cl	-1.7	-1.4	9.6	42.3*
CCOc1ccc2nc(NC(=O)CN3CCC(n4nnc5cc(C(F)(F)F)ccc54)CC3)sc2c1	-1.1	8.7	-1.3	35.4*
COc1cc2c(C#N)c(N3CCN(c4ccccc4OC)CC3)nc(N)c2c(N)n1	17.4	nt	nt	36.5*
COCCCN(C(=O)Nc1ccccc1)C(C)c1ccncc1 (stereo not drawn)	0.8	-2.9	7.2	5.5
CCOc1ccc(NS(=O)(=O)c2ccc(OCC)c3ncccc23)cc1	-3.1	1.2	-4.5	2.7
CC1CN(c2nc(-c3ccccc3)nc3ccccc23)CC(C)O1 (stereo not drawn)	2.9	2.0	9.5	41.0*
COc1ccc(OC)c(C(c2nnnn2CCc2ccccc2)N2CCN(c3ccccc3)CC2)c1 (stereo not drawn)	-8.4	-0.9	nt	14.3
O=C(COc1ccccc1)N1CCN(c2nnc(-c3ccccc3)c3ccccc23)CC1	3.4	7.2	0.5	17.6
COc1ccc(-c2nc(C#N)c(NC(C)c3ccccc3)o2)cc1OC (stereo not drawn)	11.3	3.5	3.6	7.5
SMILES	PostGolgi yeast	EphB4 ephrin blk	Calb biofilm kill	PostGolgi ctrl
O=C(NC(Cc1ccc2c(c1)OCO2)C(=O)NC(Cc1ccccc1)C(=O)O)c1ccccc1 (stereo not drawn)	-6.3	1.8	5.4	-0.3
O=C(N/N=C/c1cccs1)c1cccc2cc[nH]c12	0.5	1.5	nt	0.9
O=S(=O)(NC(=NC1CCCC1)C(F)(F)F)c1ccccc1	-0.6	-8.0	2.8	24.8
Cc1cc(C)c(C#N)c(N2CCN(CCOc3ccc(Cl)cc3)CC2)n1	2.1	-2.1	-3.5	32.4*
Cn1cc(/C=C2/SC(=O)N(CC(=O)Nc3ccc4c(c3)OCO4)C2=O)c2ccccc21	-23.4	-4.5	nt	8.2
COc1ccc(C2c3c(ncn(CCN4CCOCC4)c3=N)Oc3ccc4ccccc4c32)cc1OC (stereo not drawn)	-0.3	0.5	4.2	-3.3
CN(C)c1ccc(C2C3C(=O)NC(=O)C3ON2c2ccc(Cl)cc2)cc1 (stereo not drawn)	-4.2	3.2	7.2	28.6
COc1ccc(CC(=O)NC2CCN(CC(=O)Nc3ccc4c(c3)OCCO4)CC2)cc1OC	-8.5	-5.6	2.4	37.1*
CNC(=O)c1sccc1-n1cccc1	-1.3	-7.0	7.1	2.1
CCOC(=O)C1=C(c2ccccc2)O/C(=C(/C#N)C(F)(F)F)S1	3.3	5.0	-1.4	39.1*
O=C(CN1C(=O)C2C3C=CC(C3)C2C1=O)N1CC=C(c2ccccc2)CC1 (stereo not drawn)	-2.1	2.5	4.1	31.1*
O=C(CCNS(=O)(=O)c1cccc2nonc12)NC1CCCc2ccccc21 (stereo not drawn)	-8.0	nt	1.6	31.8*
O=c1c(-c2nnc(SCc3ccc(Cl)cc3)o2)cccn1Cc1ccccc1	11.3	-4.2	nt	61.2*
CN(CC(=O)NCCN1CCN(c2ccccc2)CC1)S(=O)(=O)c1ccc2c(c1)CCC(=O)N2	-2.0	3.7	8.4	3.2
COC(=O)c1sccc1OC(C)C(C)=O (stereo not drawn)	2.1	-3.3	nt	5.3
CSc1nnc(CSCc2ccc(Cl)cc2Cl)n1-c1ccccc1	-1.7	-5.1	nt	50.6*
CC(CCc1ccccc1)NC(=O)CN1CCN(Cc2ccccc2)C1=O (stereo not drawn)	0.2	-6.1	1.2	33.0*
O=C(COC(=O)c1cc(-c2ccc(Cl)s2)nc2ccccc12)NCc1ccco1	-9.3	-3.1	5.1	32.7*
COc1cc(CNC2CCCC2)cc(Cl)c1OCc1ccc(F)cc1	-0.8	0.4	nt	43.9*
COc1cc2c(cc1OC)CN(C(C)C(=O)Nc1ccc(NC(C)=O)cc1)CC2 (stereo not drawn)	-4.1	-0.9	nt	-2.9
Cc1ccc2[nH]c3c(c2c1)CCCC3=O	14.8	3.9	1.2	3.7
Cc1ccc2cc(CN(Cc3ccco3)C(=O)NCc3ccccc3)c(=O)[nH]c2c1C	11.7	-1.6	6.1	6.7
CCN(CC)C(=O)CSc1nc2c(sc(=S)n2-c2ccccc2)c(=O)n1Cc1ccco1	5.4	5.7	3.7	9.5
Fc1ccc(-c2nnc(-n3nnc4ccccc43)c3ccccc23)cc1	nt	7.7	4.4	nt
COC(=O)c1cc(COc2ccc3c4c(c(=O)oc3c2)CCC4)c(C)o1	-10.7	2.4	-2.4	29.9
SMILES	PostGolgi yeast	EphB4 ephrin blk	Calb biofilm kill	PostGolgi ctrl
CCOc1ccc(N/C(SC)=C(/C#N)C(N)=O)cc1	-0.2	5.6	4.0	-13.8
CCC(=O)Nc1ccc(-c2nnc(-c3ccccc3)o2)cc1	0.1	-3.1	nt	39.6*
O=C(COc1ccc(Cl)cc1)NCc1nnc(SCC(=O)N2CCCc3ccccc32)o1	-5.8	2.1	3.9	7.0
CN(C)CCCNC(=O)c1ccccn1	7.1	-3.1	3.4	9.6
COc1ccc(S(=O)(=O)N(Cc2cccs2)C2CCCC2)cc1	-10.9	6.3	4.8	30.6*
CCOC(=O)N1CCC(N2CCN(S(=O)(=O)c3ccc4ccccc4c3)CC2)CC1	-9.1	1.6	nt	-6.5
COc1ccccc1NC(=O)Cn1cnc2sc(C)c(S(=O)(=O)N3CCCCC3)c2c1=O	nt	nt	2.5	nt
CC1CCN(c2nc(-c3ccccc3O)nc3ccccc23)CC1	-0.3	4.1	5.0	6.5
Cc1ccc(-n2ncc(C#N)c2/N=C/N(C)C)cc1	-4.3	-4.3	-3.7	33.3*
O=C(c1ccco1)N1CCN(c2ccc(Cl)cc2)CC1	-2.8	3.4	2.0	7.4
CCOc1ccc2c(c1)-c1c(ssc1=S)C(C)(C)N2	7.1	-3.3	nt	30.9*
O=C(Nc1cccnc1)c1ccc2c(c1)C(=O)N(Cc1cccnc1)C2=O	28.0	-2.6	2.2	30.1*

Screening results deposited in PubChem by several laboratories.
